Laboratory results published in PubChem BioAssay.
Where “and” joins values, the source holds several entries; their conditions need not be identical. Identical values can stand only once. Unmarked numbers belong to inactive results. Calls of active or inactive are those of the source. Cut-off read from the data, not from the text of the source, unless noted: active = inhibition above about 33%; inactive = the rest.

Assays:
[1] = molecular target: Nuclear receptor coactivator 3 (Homo sapiens) (UniProt Q9Y6Q9); experiment: SRC3 coactivator transcriptional activity inhibitors, confirmation, cell-based, luminescence, quadruplicate (AID 588792;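 active = mean inhibition over 43.08%, the solvent-only control mean plus 3 SD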;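 note: 0% = DMSO treated cells and 100% = gossypol at 36 µM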); settings: HEK293 GAL4-SRC3 luciferase reporter, at 3.6 µM, active compounds read high
[2] = tested on: transactivating tegument protein VP16 (Human herpesvirus 1), Gal4-VP16 luciferase reporter; experiment: VP16 transactivation inhibitors, counter-screen for SRC3 inhibitor project, cell-based, luminescence, high throughput (AID 588794; in the data active = inhibition above about 30%); settings: mammalian cells, VP16-driven luciferase reporter luminescence; at 3.6 µM; active compounds read high
[3] = molecular target: Nuclear receptor coactivator 1 (Homo sapiens) (UniProt Q15788); experiment: SRC1 coactivator transcriptional activity inhibitors, confirmation, cell-based, luminescence, quadruplicate (AID 588820;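 active = mean inhibition above 46.68%, the untreated control wells mean plus 3 SD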;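 note: 0% = DMSO wells and 100% = gossypol 36 µM treated wells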); settings: HEK293 GAL4-SRC1 luciferase reporter, at 3.6 µM, active compounds read high
[4] = VP16 transactivation inhibitors, counter-screen for SRC1 inhibitor project, cell-based, luminescence, high throughput (AID 588824; in the data active = inhibition above about 25%); settings: cell-based VP16 transactivation luciferase luminescence; at 3.6 µM; active compounds read high
[5] = StAR promoter reporter inhibitors, counter-screen for LRH-1 inverse agonist project, cell-based, luminescence, high throughput (AID 651611; in the data active = inhibition above about 28%); settings: StAR promoter luciferase reporter counterscreen, at 3.6 µM, active compounds read high
[6] = molecular target: Nuclear receptor subfamily 5 group A member 2 (Homo sapiens) (UniProt O00482); experiment: LRH-1 (NR5A2) inverse agonists, retest, confirmation, cell-based, luminescence (AID 651613; in the data active = inhibition above about 42%;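 note: HEK293T cells co-transfected with LRH-1 and StAR promoter luciferase reporter; 0% = vehicle wells and 100% = parental cells lacking receptor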); settings: cell-based LRH-1 luciferase reporter, inverse agonism; at 3.6 µM; active compounds read high
[7] = molecular target: Steroidogenic factor 1 (Homo sapiens) (UniProt Q13285); experiment: SF1 (NR5A1) inverse agonists, counter-screen for LRH-1 inverse agonist project, cell-based, luminescence, high throughput (AID 651614; in the data active = inhibition above about 44%;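 note: cells cotransfected with StAR promoter reporter and SF1 expression vector; 0% = vehicle on cells with receptor and 100% = vehicle on cells lacking receptor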); settings: cell-based SF1 luciferase reporter, at 3.6 µM, active compounds read high
[8] = VP16 transactivation reporter inhibitors, counter-screen for LRH-1 inverse agonist project, cell-based, luminescence, high throughput (AID 651615); settings: Gal4-VP16 luciferase reporter cells, at 3.6 µM, active compounds read high
[9] = tested on: transactivating tegument protein VP16 (Human herpesvirus 1); experiment: VP16 transactivation reporter inhibitors, counter-screen for SRC2 inhibitor project, cell-based, luminescence, single concentration (AID 652007; in the data active = inhibition above about 36%); settings: cell-based VP16 transactivation luciferase reporter, at 8.9 µM, active compounds read high
[10] = molecular target: Nuclear receptor coactivator 2 (Homo sapiens) (UniProt Q15596); experiment: SRC2 coactivator transcriptional activity inhibitors, confirmation, cell-based, luminescence, HEK293, triplicate (AID 652008;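 active = mean inhibition above 46.5%, the solvent-only control mean plus 3 SD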;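 note: 0% = DMSO-treated cells and 100% = Gossypol at 36 µM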); settings: HEK293 GAL4-SRC2 luciferase reporter, at 8.9 µM, active compounds read high
Nuclear receptor coactivator 2 (Homo sapiens), sequence (Q15596 whole entry, looked up, the tested form may be a part): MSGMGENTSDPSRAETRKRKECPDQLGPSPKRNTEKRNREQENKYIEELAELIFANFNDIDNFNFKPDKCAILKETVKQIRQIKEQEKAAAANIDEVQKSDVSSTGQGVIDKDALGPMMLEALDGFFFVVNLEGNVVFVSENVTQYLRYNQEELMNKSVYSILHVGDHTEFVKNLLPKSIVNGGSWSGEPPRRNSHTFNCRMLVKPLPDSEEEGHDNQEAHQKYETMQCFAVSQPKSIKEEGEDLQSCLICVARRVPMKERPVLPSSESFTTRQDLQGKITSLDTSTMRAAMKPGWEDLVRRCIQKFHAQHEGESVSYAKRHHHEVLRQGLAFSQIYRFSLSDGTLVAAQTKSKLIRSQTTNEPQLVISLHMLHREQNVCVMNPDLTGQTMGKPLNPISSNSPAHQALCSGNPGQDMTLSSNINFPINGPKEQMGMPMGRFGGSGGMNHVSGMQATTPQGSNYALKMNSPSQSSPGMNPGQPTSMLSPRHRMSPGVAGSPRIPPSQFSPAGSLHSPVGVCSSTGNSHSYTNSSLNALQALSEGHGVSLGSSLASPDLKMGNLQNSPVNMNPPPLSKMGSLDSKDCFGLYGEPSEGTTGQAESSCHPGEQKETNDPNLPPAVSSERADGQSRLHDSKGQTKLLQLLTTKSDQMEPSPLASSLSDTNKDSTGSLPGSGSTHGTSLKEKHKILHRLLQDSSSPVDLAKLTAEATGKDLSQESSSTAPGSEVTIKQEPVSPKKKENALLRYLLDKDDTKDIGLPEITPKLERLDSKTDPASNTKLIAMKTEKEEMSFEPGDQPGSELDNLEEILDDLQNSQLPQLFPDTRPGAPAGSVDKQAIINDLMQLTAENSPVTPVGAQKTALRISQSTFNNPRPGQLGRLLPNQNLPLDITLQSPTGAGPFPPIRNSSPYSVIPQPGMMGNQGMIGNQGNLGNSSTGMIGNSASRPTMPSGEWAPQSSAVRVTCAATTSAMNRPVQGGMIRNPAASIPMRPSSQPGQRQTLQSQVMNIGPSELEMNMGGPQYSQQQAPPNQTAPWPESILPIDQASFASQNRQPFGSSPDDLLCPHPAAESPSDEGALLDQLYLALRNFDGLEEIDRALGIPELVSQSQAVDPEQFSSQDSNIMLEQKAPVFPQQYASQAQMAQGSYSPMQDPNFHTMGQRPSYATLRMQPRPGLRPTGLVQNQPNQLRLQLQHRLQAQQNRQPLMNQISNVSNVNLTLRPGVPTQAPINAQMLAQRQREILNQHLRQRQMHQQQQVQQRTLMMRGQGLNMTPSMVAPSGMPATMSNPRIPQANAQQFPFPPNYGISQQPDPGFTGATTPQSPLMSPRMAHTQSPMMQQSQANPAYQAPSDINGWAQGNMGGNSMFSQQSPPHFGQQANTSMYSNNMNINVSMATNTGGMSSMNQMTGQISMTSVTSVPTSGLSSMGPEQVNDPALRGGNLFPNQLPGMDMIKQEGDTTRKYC

Nuclear receptor coactivator 1 (Homo sapiens), sequence (Q15788 whole entry, looked up, the tested form may be a part): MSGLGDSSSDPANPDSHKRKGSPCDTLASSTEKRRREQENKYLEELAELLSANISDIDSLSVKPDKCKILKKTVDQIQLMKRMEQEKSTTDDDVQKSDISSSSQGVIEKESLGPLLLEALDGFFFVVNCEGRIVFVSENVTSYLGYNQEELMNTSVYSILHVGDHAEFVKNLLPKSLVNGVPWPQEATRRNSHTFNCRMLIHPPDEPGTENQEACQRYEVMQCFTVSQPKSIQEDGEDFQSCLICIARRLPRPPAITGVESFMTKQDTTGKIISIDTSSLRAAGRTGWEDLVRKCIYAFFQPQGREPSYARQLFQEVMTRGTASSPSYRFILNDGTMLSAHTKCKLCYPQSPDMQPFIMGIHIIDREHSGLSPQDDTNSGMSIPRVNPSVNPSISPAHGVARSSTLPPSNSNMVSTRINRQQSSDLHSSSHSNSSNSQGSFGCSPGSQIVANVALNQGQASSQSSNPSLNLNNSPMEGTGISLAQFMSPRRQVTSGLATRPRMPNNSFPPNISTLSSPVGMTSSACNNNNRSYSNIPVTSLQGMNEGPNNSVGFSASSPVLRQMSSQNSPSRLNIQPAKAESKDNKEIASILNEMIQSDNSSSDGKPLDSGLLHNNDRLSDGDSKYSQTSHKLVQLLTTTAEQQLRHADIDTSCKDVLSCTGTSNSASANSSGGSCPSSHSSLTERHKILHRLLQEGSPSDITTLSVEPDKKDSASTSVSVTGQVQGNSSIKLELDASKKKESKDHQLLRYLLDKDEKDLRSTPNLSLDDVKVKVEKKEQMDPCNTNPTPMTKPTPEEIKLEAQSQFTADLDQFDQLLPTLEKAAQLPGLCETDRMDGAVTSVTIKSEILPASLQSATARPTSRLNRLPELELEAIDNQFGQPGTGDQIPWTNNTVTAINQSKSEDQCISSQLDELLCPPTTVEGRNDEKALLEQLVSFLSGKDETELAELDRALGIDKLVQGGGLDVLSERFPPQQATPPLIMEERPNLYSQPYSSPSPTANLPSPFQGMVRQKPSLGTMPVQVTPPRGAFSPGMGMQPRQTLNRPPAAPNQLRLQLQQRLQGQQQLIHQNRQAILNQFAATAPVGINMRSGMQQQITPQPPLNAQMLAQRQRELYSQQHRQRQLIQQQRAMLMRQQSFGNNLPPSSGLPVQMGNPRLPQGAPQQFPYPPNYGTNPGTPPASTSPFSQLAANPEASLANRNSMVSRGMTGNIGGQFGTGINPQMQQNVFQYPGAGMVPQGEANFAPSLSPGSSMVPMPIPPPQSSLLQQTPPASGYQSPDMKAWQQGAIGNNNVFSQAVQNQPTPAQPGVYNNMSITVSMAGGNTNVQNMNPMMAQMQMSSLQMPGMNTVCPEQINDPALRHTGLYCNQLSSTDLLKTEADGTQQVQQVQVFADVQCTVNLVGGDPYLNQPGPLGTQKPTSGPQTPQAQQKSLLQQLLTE
Steroidogenic factor 1 (Homo sapiens), sequence (Q13285 whole entry, looked up, the tested form may be a part): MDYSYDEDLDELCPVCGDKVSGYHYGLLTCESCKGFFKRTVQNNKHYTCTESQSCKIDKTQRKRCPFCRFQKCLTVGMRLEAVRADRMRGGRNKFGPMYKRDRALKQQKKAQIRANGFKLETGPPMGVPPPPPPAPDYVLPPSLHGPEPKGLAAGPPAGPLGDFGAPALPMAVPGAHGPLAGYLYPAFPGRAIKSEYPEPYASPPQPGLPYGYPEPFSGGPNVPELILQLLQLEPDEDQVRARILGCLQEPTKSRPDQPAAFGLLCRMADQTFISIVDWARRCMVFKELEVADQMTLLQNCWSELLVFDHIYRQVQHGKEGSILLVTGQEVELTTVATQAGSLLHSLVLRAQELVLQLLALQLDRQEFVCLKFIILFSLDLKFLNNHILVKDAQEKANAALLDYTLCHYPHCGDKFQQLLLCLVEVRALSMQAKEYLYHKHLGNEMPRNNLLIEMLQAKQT
Nuclear receptor subfamily 5 group A member 2 (Homo sapiens), sequence (O00482 whole entry, looked up): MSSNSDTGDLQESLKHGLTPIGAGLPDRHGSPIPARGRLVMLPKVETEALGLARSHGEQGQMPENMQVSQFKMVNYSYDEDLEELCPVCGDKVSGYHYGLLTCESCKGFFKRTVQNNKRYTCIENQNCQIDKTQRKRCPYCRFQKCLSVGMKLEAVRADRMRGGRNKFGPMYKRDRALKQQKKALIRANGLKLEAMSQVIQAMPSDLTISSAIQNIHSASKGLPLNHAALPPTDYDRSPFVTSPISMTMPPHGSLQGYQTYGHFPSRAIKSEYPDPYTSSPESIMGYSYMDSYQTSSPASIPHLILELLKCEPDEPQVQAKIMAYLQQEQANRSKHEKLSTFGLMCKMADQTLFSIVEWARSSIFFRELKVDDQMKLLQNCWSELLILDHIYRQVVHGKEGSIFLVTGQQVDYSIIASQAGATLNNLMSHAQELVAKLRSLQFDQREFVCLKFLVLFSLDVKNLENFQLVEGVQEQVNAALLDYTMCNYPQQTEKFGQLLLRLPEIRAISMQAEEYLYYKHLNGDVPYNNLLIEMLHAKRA

| Compound | inhibition [1] | inhibition [2] | inhibition [3] | inhibition [4] | inhibition [5] | inhibition [6] | inhibition [7] | inhibition [8] | inhibition [9] | inhibition [10] |
| --- | --- | --- | --- | --- | --- | --- | --- | --- | --- | --- |
| CCC(C)C1NC(=O)C(NC(=O)C(CC(C)C)N(C)C(=O)C2CCCN2C(=O)C(C)O)C(C)OC(=O)C(Cc2ccc(OC)cc2)N(C)C(=O)C2CCCN2C(=O)C(CC(C)C)NC(=O)[C@H](C)C(=O)[C@H](C(C)C)OC(=O)CC1O (some centres not stated) | 99.5% (active) | 98.2% (active) | 98.5% (active) | 98.1% (active) | 96.4% (active) | 111% (active) | 98.4% (active) | 99% (active) | 82.2% (active) | 79.6% (active) |
| Cc1ccc(-c2cc(-c3ccccc3)cc(-c3ccccc3)[n+]2-c2ccccc2)cc1 | 86.4% (active) | 89.9% (active) | 67.6% (active) | 85.6% (active) | 83.6% (active) | 110% (active) | 91.4% (active) | 95.2% (active) | 70% (active) | 61.8% (active) |
| O=c1[nH]c2ccccc2n1C1CCN(C(c2ccccc2OC(F)(F)F)c2nnnn2-c2ccc3c(c2)OCCO3)CC1 (configuration not stated) | 27.6% | -1.84% | -23.1% | -0.24% | 61.8% (active) | 37.3% | 43.7% (active) | 39.8% (active) |  |  |
| C=CCn1c(O)c(C(C)=NCc2cc(OC)cc(OC)c2)c(=O)[nH]c1=O | 49.6% (active) | 28.2% | 43% | 24.5% | 42.4% (active) | 66.4% (active) | 57.7% (active) | 43.6% (active) |  |  |
| NC(=S)c1cn(C2OC(CO)C(O)C2O)c2ncnc(N)c12 (configuration not stated) | 97.4% (active) | 95.9% (active) | 89.7% (active) | 96.2% (active) | 93.2% (active) | 109% (active) | 98% (active) | 97.9% (active) | 69.4% (active) | 71.6% (active) |
| c1ccc(-c2cc(-c3ccccc3)[n+](-c3ccccc3)c(-c3ccccc3)c2)cc1 | 61.7% (active) | 75.9% (active) | 49.1% (active) | 81.6% (active) | 69.6% (active) | 104% (active) | 81.3% (active) | 89.4% (active) |  |  |
| C[C@H]1O[C@@H](OC2CC[C@]3(C=O)[C@H]4CC[C@]5(C)[C@@H](C6=CC(=O)OC6)CC[C@]5(O)[C@@H]4CC[C@]3(O)C2)CC2OC(C)(C)OC21 (some centres not stated) | 94.5% (active) | 85.3% (active) | 65.8% (active) | 83.1% (active) | 97.6% (active) | 111% (active) | 99.5% (active) | 93.3% (active) |  |  |
| C[C@]12CC[C@H](O)C[C@H]1CC[C@@H]1[C@@H]2C[C@@H](O)[C@]2(C)[C@@H](C3=CC(=O)OC3)CC[C@]12O | 88.8% (active) | 65.8% (active) | 13.8% | 65.4% (active) | 94.8% (active) | 107% (active) | 96% (active) | 77.7% (active) |  |  |
| Cc1cc(-c2ccccc2)cc(-c2ccccc2)[n+]1CCc1ccccc1 | 37.8% | 52.1% (active) | 27.1% | 51.7% (active) | 51.1% (active) | 91.6% (active) | 75.2% (active) | 73.2% (active) |  |  |
| O=[N+]([O-])c1ccc(N2CCOCC2)c2c1no[n+]2[O-] | 82.4% (active) | 62.9% (active) | 23% | 62.2% (active) | 94.1% (active) | 101% (active) | 92.6% (active) | 70.7% (active) |  |  |
| CCCCN=C[C@]12CCC(O)CC1(O)CCC1[C@@H]2CC[C@]2(C)[C@H](C3C=CC(=O)O3)CCC12O (some centres not stated) | 94% (active) | 75.5% (active) | 42% | 75% (active) | 97% (active) | 110% (active) | 98.5% (active) | 85.2% (active) | 69.6% (active) | 20.9% |
| CN(C)c1ccc(-[n+]2c(-c3ccccc3)cc(-c3ccccc3)cc2-c2ccccc2)cc1 | 84.6% (active) | 86.2% (active) | 52.3% (active) | 83.5% (active) | 79.2% (active) | 107% (active) | 91.6% (active) | 92% (active) |  |  |
| CC(=O)OC1CC2OC3C=C(C)CCC3(C)C1(C)C21CO1 (configuration not stated) | 98.2% (active) | 95.5% (active) | 94.2% (active) | 95.1% (active) | 95.2% (active) | 111% (active) | 98% (active) | 96.8% (active) | 82.5% (active) | 76.1% (active) |
| COc1ccc(-[n+]2c(-c3ccccc3)cc(-c3ccc(C)cc3)cc2-c2ccccc2)cc1 | 85.5% (active) | 87.3% (active) | 71.9% (active) | 88.3% (active) | 82.7% (active) | 111% (active) | 96.9% (active) | 98.2% (active) |  |  |
| C[C@@H]1O[C@@H](O[C@H]2C[C@@H](O)[C@]3(CO)[C@@H]4C(CC[C@]3(O)C2)[C@@]2(O)CC[C@H](C3COC(=O)C3)[C@@]2(C)C[C@H]4O)[C@H](O)[C@H](O)[C@H]1O (some centres not stated) | 87.8% (active) | 47.1% (active) | 5.8% | 54.1% (active) | 92% (active) | 100% (active) | 85.2% (active) | 56.4% (active) |  |  |
| O=C(Nc1ccc(OC(=O)N2CCCCC2)cc1)N1CCOCC1 | 24.1% | 1.46% | 9.87% | -2.66% | 29.4% (active) | 19.7% | 37.9% | 14.3% | 35% | 68.5% (active) |
| CC1CC(C)CC(C)C(O)C(C#N)=CC=CCC(C2CCCC2C(=O)O)OC(=O)CC(O)C(C)C1 (configuration not stated) | 97.5% (active) | 95.6% (active) | 89.6% (active) | 94.4% (active) | 95.8% (active) | 110% (active) | 97.9% (active) | 98.7% (active) | 78.4% (active) | 78.7% (active) |
| CC[n+]1c(/C=C/N(C)c2ccccc2)sc2ccc(Cl)cc21 | 28.9% | 46.1% (active) | 30.4% | 48.8% (active) | 23.7% | 83.7% (active) | 73.4% (active) | 75% (active) |  |  |
| CN(C)c1ccc(/C=C/c2cc[n+](C)c3ccccc23)cc1 | 55.9% (active) and 45.3% (active) | 74% (active) and 71.3% (active) | 40.2% and 45.5% | 77.9% (active) and 78.6% (active) | 72.7% (active) and 74.2% (active) | 102% (active) and 107% (active) | 86.9% (active) and 89.7% (active) | 82% (active) and 84% (active) |  |  |
| CC[C@@]1(O)C(=O)OCc2c1cc1n(c2=O)Cc2cc3c(NC(=O)CN)cccc3nc2-1 | 61.8% (active) | 9.37% | 55.3% (active) | -2.11% | 42.7% (active) | 70% (active) | 59.3% (active) | 9.93% |  |  |
| COC(=O)C12OCC34C(CC5C(C)=C(O)C(=O)CC5(C)C3C(O)C1O)OC(=O)C(OC(=O)/C=C(\C)C(C)C)C24 (configuration not stated) | 99% (active) | 97.6% (active) | 98.1% (active) | 97.7% (active) | 96.7% (active) | 110% (active) | 98.9% (active) | 97.9% (active) |  |  |
| CCOc1ccc(-c2cc(C)[n+](CCc3ccc(OC)c(OC)c3)c(-c3ccc(OCC)cc3)c2)cc1 | 53.6% (active) | 69.7% (active) | 60% (active) | 73.4% (active) | 70% (active) | 104% (active) | 92.3% (active) | 85.4% (active) |  |  |
| CCC(C)NC(=O)CCC(=O)OC1O[C@H]2OC3(C)CC[C@H]4[C@H](C)CCC(C1C)C24OO3 (some centres not stated) | 63.7% (active) | 83.6% (active) | 47.4% (active) | 82% (active) | 75% (active) | 102% (active) | 91.8% (active) | 84.7% (active) |  |  |
| COC1CC2C=C(C)C=CC=CC(=O)NC(c3ccccc3)CC=CCCC(O)CC(=O)C2=C1O (configuration not stated) | 75.1% (active) | 84% (active) | 29.9% | 84.7% (active) | 81.7% (active) | 107% (active) | 95.6% (active) | 89.8% (active) |  |  |
| COc1ccc(-n2nnnc2C(c2cc3ccccc3o2)N2CCC(n3c(=O)[nH]c4ccccc43)CC2)cc1 (configuration not stated) | -5.69% | 5.58% | 0.21% | 6.66% | 39.6% (active) | 36.4% | 45.7% (active) | 35.3% (active) | 49.7% (active) | 22.9% |
| CC1C(OC(=O)CCC(=O)NC(C)(C)CO)O[C@H]2OC3(C)CC[C@H]4[C@H](C)CCC1C24OO3 (some centres not stated) | 55.9% (active) | 79.9% (active) | 51.9% (active) | 81.2% (active) | 76.2% (active) | 101% (active) | 91% (active) | 84% (active) |  |  |
| CC[n+]1c(-c2ccccc2)c2cc(N)ccc2c2ccc(N)cc21 | -43.8% | 52.4% (active) | 40.9% | 41.4% (active) | 68.7% (active) | 92.5% (active) | 77.7% (active) | 84.8% (active) |  |  |
| O=C1NC2C(=CC(O)C(O)C2O)c2cc3c(cc21)OCO3 (configuration not stated) | 97.1% (active) | 96.6% (active) | 88.5% (active) | 96.3% (active) | 94% (active) | 109% (active) | 96.7% (active) | 95.6% (active) | 73.8% (active) | 76.2% (active) |
| COc1ccc(CC2NCC(O)C2OC(C)=O)cc1 (configuration not stated) | 98.6% (active) | 96.7% (active) | 96.2% (active) | 96.6% (active) | 96.6% (active) | 111% (active) | 98.3% (active) | 96.1% (active) | 84.6% (active) | 82.5% (active) |
